Data as given in PubChem BioAssay (NCI).
This is part of a sample that, as a whole, favours compounds with a hit. Of some 83,000 tested, about 20% had one in any assay.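 Cell lines were cultured in 96-well plates, exposed to a single compound concentration, and assessed for percent growth 48 hours later.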 Activity calls are given as the source filed them. The calls were made as follows: active = growth percent below 10; inactive = the rest.

Columns and labels:
Test in all cases: NCI-60 one-dose screen, 48 h (100 = growth as untreated, 0 = no growth, -100 = all killed)
Settings in all cases: 10 µM unless noted
[1] = tested on: NCI-H23 lung
[2] = tested on: NCI-H226 lung
[3] = tested on: NCI-H322M lung
[4] = tested on: HOP-62 NSCLC
[5] = tested on: NCI-H460 lung
[6] = tested on: HOP-92 NSCLC
[7] = tested on: NCI-H522 lung
[8] = tested on: A549/ATCC NSCLC
[9] = tested on: 786-0 renal
[10] = tested on: COLO 205 colon

Measured: growth

O=C(O)[C@@H](Cc1ccc2ccccc2c1)NC(=O)n1c2ccccc2c2ccccc21
inactive: [1] 34.8% | [2] 85.9% | [3] 49% | [4] 31.3% | [6] 39.5% | [8] 44.3% | [9] 27.7%
active: [5] 9.11% | [7] -7.97% | [10] -35.2%

COc1ccc(C(=S)N2CCN(c3ccc(Cl)cc3)CC2)cc1
inactive: [1] 101% | [2] 96% | [3] 89.3% | [4] 97.8% | [5] 105% | [6] 89.9% | [7] 75.6% | [8] 84% | [9] 92.5% | [10] 103%

CCN(CC)CCN1C(=O)c2c(c(C)c3c(oc4ccc(OC)cc43)c2C)C1=O
inactive: [1] 97.9% | [2] 14.3% | [3] 95.2% | [4] 93.7% | [5] 74.3% | [6] 84.7% | [7] 95% | [8] 94.5% | [10] 96.1%
active: [9] -30%

Cc1ccc2c(-n3nc(C#N)c(C#N)c3N)cc(=O)[nH]c2c1
inactive: [1] 88.9% | [2] 78.7% | [3] 66.8% | [4] 68.1% | [5] 81.1% | [6] 84.3% | [7] 77% | [8] 91% | [9] 85.3% | [10] 97.8%

Cc1ccc(CNc2ccc3nc(CCC(C)C)[nH]c3c2)cc1
inactive: [1] 94.2% | [2] 89.8% | [3] 100% | [4] 99.6% | [5] 106% | [6] 56.7% | [7] 84.2% | [8] 97.6% | [9] 84% | [10] 102%

CN1C(=O)/C(=C2\SC(=Nc3ccccc3)N(Nc3ccccc3)C2=O)c2ccccc21
inactive: [1] 94.1% | [2] 93.8% | [3] 95.4% | [4] 88.1% | [5] 101% | [6] 100% | [7] 94.5% | [8] 98.6% | [9] 107% | [10] 112%

CCCCC#Cc1c(I)n(C)c(=O)[nH]c1=O
inactive: [1] 14.4% | [2] 39.8% | [3] 101% | [4] 93.9% | [5] 103% | [8] 70.9% | [9] 98.2%
active: [6] -89.7% | [7] -13.4% | [10] -36.8%

COc1cc(C(=O)c2c(-c3ccccc3)oc3c(OC)cccc23)cc(OC)c1OC
active: [2] 8.39% | [5] 3.18% | [6] -1.18% | [9] 9.22% | [10] -15.7%
inactive: [1] 23.8% | [3] 46.2% | [4] 30% | [7] 13.9% | [8] 17%

C=C(C)[C@@H]1CC[C@]2(C)[C@H](CC=C3[C@@H]4CC(C)(C)CC[C@]4(CO)CC[C@]32C)[C@@]1(C)CCCN
active: [5] -93.2% | [7] -40.1% | [8] -71% | [10] -56.8%
inactive: [1] 68.7% | [2] 95.9% | [3] 54.6% | [4] 63.9% | [6] 42.5% | [9] 32.6%

C#CCO[C@H]1CC(CC#C)(CC#C)C(=O)[C@@H]2[C@H]1[C@H]1C[C@@H]3[C@@]4(C)CCC[C@@](C)(C(=O)OC)[C@@H]4CC[C@@]23C=C1C(C)C
inactive: [1] 73.2% | [2] 88.3% | [3] 104% | [4] 98.7% | [5] 97.8% | [6] 13.6% | [8] 89.4% | [9] 41.4% | [10] 86.8%
active: [7] -77%

CCOC(=O)C(=Cc1ccc(-c2ccccc2)cc1)C(=O)OCC
inactive: [1] 38.6% | [2] 46.5% | [3] 78.4% | [4] 73.7% | [5] 78% | [6] 63.2% | [7] 26% | [8] 49.6% | [9] 43.1% | [10] 55.6%

CC1(C)C(N)=Nc2cc(OCCCN3Cc4ccccc4C3)c(OCC3CC3)cc21
active: [10] -57.2%
inactive: [1] 93.5% | [2] 82.9% | [3] 82.3% | [4] 93.2% | [5] 79.8% | [6] 63.7% | [7] 59.6% | [8] 77.2% | [9] 64%

Cc1c2cccnc2c(C)c2c1c1cc(CO)ccc1n2C
inactive: [1] 30.6% | [3] 26.8% | [4] 30.5% | [6] 32.9% | [7] 30.3% | [8] 20.9% | [9] 22.6% | [10] 19.1%
active: [2] -33.4% | [5] 0.162%

Cc1ccc(-c2nc3nc(-c4ccccc4)nc(N4CCCN(S(C)(=O)=O)CC4)c3o2)cc1
active: [5] 4.39%
inactive: [1] 86.6% | [2] 58.1% | [3] 93.9% | [4] 66.5% | [6] 84.9% | [7] 78.8% | [8] 38.8% | [9] 87.7% | [10] 86.5%

Cc1ccc(S(=O)(=O)c2nc(-c3ccccc3)oc2Sc2nc3ccccc3s2)cc1
inactive: [1] 20.9% | [2] 48.6% | [3] 94% | [4] 97.1% | [5] 68.1% | [6] 73.9% | [7] 54.1% | [8] 101% | [9] 35.3% | [10] 102%

Cc1nc2cc(O)c(O)cc2cc1Oc1ccc(NC(=O)Nc2ccc(Cl)c(Cl)c2)cc1
active: [7] 1.87%
inactive: [1] 62.8% | [2] 38.3% | [3] 94% | [4] 35.7% | [5] 62.1% | [6] 37.5% | [8] 50.5% | [9] 103% | [10] 34.7%

CCOC(=O)C(Cc1ccc(OC)cc1)C(=O)OCC
active: [6] -1.28%
inactive: [1] 17.6% | [2] 65.9% | [3] 36.3% | [4] 52.8% | [5] 30.4% | [7] 25% | [8] 51.7% | [9] 39.3% | [10] 71.6%

O=C(/C=C/C12c3ccccc3C(c3ccccc31)C1C(=O)NC(=O)C12)c1ccc(Br)cc1 (stereo not given)
inactive: [1] 50% | [2] 94.4% | [3] 55.8% | [4] 56.3% | [5] 34.6% | [6] 74.5% | [7] 47.1% | [8] 50.2% | [9] 69.2% | [10] 58.8%

O=S(=O)(Oc1ccc(Br)cc1)c1ccc(Cl)cc1
inactive: [1] 89.4% | [2] 100% | [3] 97.3% | [4] 105% | [5] 110% | [6] 102% | [7] 97.4% | [8] 101% | [9] 89.2% | [10] 108%

COc1cc(/C=C/C(=O)c2ccc(-n3cc(CN4CCN(c5cc6c(cc5F)c(=O)c(C(=O)O)cn6C5CC5)CC4)nn3)cc2)ccc1O
inactive: [1] 91.4% | [2] 82.1% | [3] 80.2% | [4] 67.7% | [5] 66.7% | [6] 79.3% | [7] 83.9% | [8] 71.6% | [9] 53.9% | [10] 106%

COC1=C(C)C(=O)N2[C@@H]1[C@H](c1ccccc1)OC21C=CC(=O)C=C1
active: [1] 3.23% | [2] -25.9% | [6] -11.7% | [7] -69.3% | [9] -48.9% | [10] -34.6%
inactive: [3] 81.8% | [4] 28.7% | [5] 89.4% | [8] 82.3%

CCN(CC)c1ccc(CNc2cc(C)nc3ccccc23)cc1
active: [10] 1.94%
inactive: [1] 26.9% | [2] 56.2% | [3] 80.3% | [4] 77.1% | [5] 58.2% | [6] 49.6% | [7] 53.5% | [8] 72.7% | [9] 79.1%

Cc1ccc(-c2nc(/C=C3/C(=O)Nc4ccc(F)cc43)c3ccccn23)cc1
inactive: [1] 77.1% | [2] 95.2% | [3] 91.6% | [4] 92.8% | [5] 36% | [6] 82.2% | [7] 62.7% | [8] 81.8% | [9] 112% | [10] 81.9%

CC1(C)NCCC[C@]2(C)[C@H]3CC[C@H]4[C@H]5[C@H](C(=O)/C=C/c6cccnc6)CCC[C@]5(CO)CC[C@@]4(C)[C@]3(C)CC[C@@H]12
inactive: [1] 77.6% | [2] 96.2% | [3] 85.5% | [4] 97.3% | [5] 10.9% | [6] 48.1% | [7] 88% | [8] 67% | [9] 83.8%
active: [10] -72.9%

COC(=O)c1c2c(n3ccccc13)C(=O)c1ccccc1C2=O
inactive: [1] 44.9% | [2] 73.8% | [3] 23.5% | [4] 68.7% | [6] 77.8% | [7] 54.4% | [9] 71.5% | [10] 28.1%
active: [5] 1.15% | [8] -49.1%

NC(=O)c1cnc(Nc2cccc(N)c2)nc1NCCCNC(=O)C1CCC1
inactive: [1] 79.8% | [2] 69.1% | [3] 86.6% | [4] 46.6% | [5] 69.8% | [6] 123% | [7] 64.5% | [8] 87.7% | [9] 76.8% | [10] 28.2%
